Out of some 1,000 compounds screened, about 140 (14%) were called active. The rule behind the calls is not given here. Only a sample is shown.

This assay is described as follows: thallium flux change in parental CHO cells, counter-screen for KCNQ2 inhibitor project (AID 493029).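 For activity change: 0% = vehicle negative controls with stimulus buffer.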 The note with it: at 10 µM; active compounds read low. On the technique in general: A counterscreen serves to expose hits that act by an unwanted route or on another target.
As to `C=CS(=O)c1sc(Cl)c(N2CCOCC2)c1[N+](=O)[O-]` (stereo unspecified), the activity change is -22.5% (active).
With `Cc1cccc(C(=O)OC(C)C(=O)NC2CCCc3ccccc32)c1O` (stereo unspecified), the activity change entry was “inactive”.
The result for `CC(C)N(C(=O)CSc1nc(COc2ccccc2)nc2ccccc12)C(C)C` reads -42.5% (active); that for `COc1ccc(CN(C)C(C)C(=O)NC2CCCc3ccccc32)cc1` (stereo unspecified), “inactive”.
As for `CC(NC(=S)NNS(=O)(=O)c1ccc(C(C)(C)C)cc1)c1ccccc1` (stereo unspecified), the activity change entry was “inactive”.
Turning to `Fc1ccc2[nH]c3c(N4CCSCC4)ncnc3c2c1`, the activity change entry is “inactive”.
Turning to `Cc1ccc(N2C(=O)C3C(c4ccccc4)(C2=O)C3(c2ccccc2)c2ccccc2)cc1` (stereo unspecified), the activity change entry is “inactive”.
`Cc1ccc(C(C)C)cc1OCC(=O)Nc1ccccc1N1CCCC1`: the activity change result was “inactive”.
In the case of `Cc1ccc(C2=Nc3c(ccc4ccccc34)C(c3ccncc3)=NN2)cc1`, the activity change result is “inactive”.
Turning to `CCc1ccccc1NC(=O)/C(=C/c1ccccc1)c1ccccc1`, the activity change result is “inactive”.
Regarding `Cc1ccc(C(=O)c2c(NC(=O)c3ccccc3)sc(C)c2C)cc1`, the activity change entry is “inactive”.
Next, `COc1ccc(Cl)cc1NC(=O)CN(C)Cc1ccc(OC)c(OC)c1`: “inactive”; `CCOC(=O)N1CCC(N(CCOC)C(=O)Nc2ccc(C)c(C)c2)CC1`: -23.5% (active).
For `COC(=O)C1=C(C)N(C(C)c2ccccc2)C(=O)/C1=C\c1ccco1` (stereo unspecified), the activity change entry is “inactive”.
As for `O=C(Nc1ccc(Cl)c(Cl)c1)N1CC=C(c2ccccc2)CC1`, the activity change result was “inactive”.
With `CCc1ccc(-c2nn(-c3ccccc3)cc2CSC(=N)N)cc1`, the activity change was -31% (active).
Consider `CCOC(=O)C(C)Sc1nc2ccccc2c(=O)n1CC1CCCCC1` (stereo unspecified), for which the activity change is -21% (active).
As for `O=C(OCC(=O)N(CCc1ccccc1)Cc1ccccc1)c1ccccc1[N+](=O)[O-]`, the activity change entry is “inactive”.
The result for `C=CCn1c(SCC(=O)/C(C#N)=C(\C)N)nc2sc(C)c(C)c2c1=O` reads “inactive”; that for `CC(C(=O)NCC1CCCCC1)N(C)Cc1cccc(Cl)c1` (stereo unspecified), -35% (active); that for `O=C(Nc1ccccc1Cl)/C(Cl)=C(\Cl)S(=O)c1ccccc1` (stereo unspecified), “inactive”.
For `CSCc1cc(N(C)C)nc(SCc2ccc(Cl)cc2Cl)n1`, the activity change entry is “inactive”.
Consider `CCc1ccc(-c2cc(C(=O)NCc3ccco3)c3ccccc3n2)s1`, for which the activity change result was “inactive”.
The result for `Cc1nc2ccccc2c(-c2ccccc2)c1C(=O)c1ccccc1` reads “inactive”.
Next, `COc1cccc(COc2ccc(N(C)S(=O)(=O)c3ccccc3)cc2)c1`: “inactive”.
Turning to `CN(Cc1ccccc1F)C(=O)C(Cc1ccccc1)NC(=O)c1ccccc1` (stereo unspecified), the activity change result is “inactive”.
`Cc1ccccc1N1CCN(CC(=O)NCc2ccc(Cl)cc2)CC1`: the activity change result was “inactive”.
In the case of `CCc1ccc2ncc(C(=O)c3ccccc3)c(N3CCOCC3)c2c1`, the activity change result is “inactive”.
`CC(C)[C@H](NC(=O)OCc1ccccc1)C(=O)OCc1ccccc1`: the activity change result was “inactive”.
Next, `Cc1ccccc1C(=O)Nc1ccccc1Sc1ccccc1`: “inactive”; `CC(C)C(NC(=O)OCc1ccccc1)C(=O)OCC(=O)N1C(C)CCCC1C` (stereo unspecified): “inactive”.
